Measured values published in PubChem BioAssay AID504583 (Broad Institute, 2011).
Entries with a potency or affinity are not part of this list. Inconclusive results are not listed. Active and inactive are the calls of the source.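 Rule for the calls: active = lowers substrate conversion with a fitted half-maximal potency at most ten times the top dose, in every run; inconclusive = runs disagree, or flat weak or poorly fitted curves; inactive = every run inactive, flat, weak or opposite direction.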

These molecules were tested against cAMP-dependent protein kinase catalytic subunit alpha (Homo sapiens) (UniProt P17612) (assay: inhibition of human PKA kinase activity – biochemical, Caliper mobility shift, dry powder samples, dose response (AID 504583)). Settings: recombinant PKA, Caliper peptide phosphorylation % conversion; series mostly up to 10 µM.

outcome, inactive:
COc1cc(N2CCC(O)CC2)ccc1Nc1ncc2c(n1)N1CCc3cccc(c31)C(=O)N2C
COc1cc(/C=C2\SC(=Nc3ccccc3OC)NC2=O)ccc1O
O=C(Nc1ccccc1-c1ccccc1)c1ccc(Br)o1
COc1cc(N2CCN(C)CC2)ccc1Nc1ncc2c(n1)N(C)c1sccc1C(=O)N2C
COc1cc(/C=N/n2c(-c3ccccc3)n[nH]c2=S)ccc1O
COc1cc(C(=O)NC2CCN(C)CC2)ccc1Nc1ncc2c(n1)N(C1CCC(O)CC1)CCC(=O)N2C (centres undefined)
Oc1ccc(Nc2nc(-c3ccccc3O)nc3ccccc23)cc1
CC(=O)N(C)c1ccc(N=Cc2c(O)ccc3ccccc23)cc1
COc1cc(N2CCC(N3CCN(C)CC3)CC2)ccc1Nc1ncc2c(n1)N1CCC[C@H]1CC(=O)N2C
O=C(Nc1ccccc1-c1nc2ccccc2[nH]c1=O)c1cccs1
COc1cc(C(=O)N2CCC(N3CCN(C)CC3)CC2)ccc1Nc1ncc2c(n1)N(C)c1ccccc1C(=O)N2C
CC(Oc1ccc2c(c1)c1ccnc3c4ccccc4c(=O)n2c13)C(=O)NCCN1CCOCC1 (centres undefined)
O=C1NCCCc2c1oc1ccc(O)cc21
CCOc1ccccc1C(=O)Nc1cc(Cl)ccc1O
CCCn1c(NC(=O)c2cccc(S(=O)(=O)N3CCCC3)c2)nc2ccccc21
COc1cc(N2CCN(C)CC2)ccc1Nc1ncc2c(n1)N1CCC[C@H]1CC(=O)N2C
O=C1NC(=NCc2ccccc2)S/C1=C/c1ccc(O)cc1
CC(C)n1cnc2c(Nc3cccc(Cl)c3)nc(NCCO)nc21
COc1cc(N2CCN(C)CC2)ccc1Nc1ncc2c(n1)N(C1CCCC1)C(C)CC(=O)N2C (centres undefined)
Cc1ncc(/C=C2\C(=O)Nc3ccccc32)[nH]1
COc1cc(N2CCN(C)CC2)ccc1Nc1ncc2c(n1)N(C)c1ccccc1C(=O)N2C
COc1cc(/C=C2\SC(N)=NC2=O)ccc1O
CN1CCN(c2ccc(Nc3ncc4c(n3)N(C)c3ccccc3C(=O)N4C)cc2)CC1
COc1cc(N2CCC(N3CCN(C)CC3)CC2)ccc1Nc1ncc2c(n1)N(C1CCCC1)C(C)CC(=O)N2C (centres undefined)
